SW480 rereplic – A quantitative high throughput screen for small molecules that induce DNA re-replication in SW480 colon adenocarcinoma cells; SW480 DNA re-replication, Hoechst DNA content imaging, 48 h; Potency, µM (doses to about 46.1 µM), for inactives: at the top dose re-replication activation, hits mostly activators; 1.8% of 340,000 active; AID 624297, 2012; further: potency means the concentration at half of the fitted maximal effect; % of control where 0% means no effect; nearly all actives have a fitted effect of over 55% in size
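Image-based DNA-content assay: after two days of treatment, nuclei were labelled with the DNA dye Hoechst and imaged, and hits were compounds raising the count of nuclei showing high fluorescence intensity.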
KB-3-1 cytotox – qHTS assay for MDR1-selective chemotherapeutics: Primary screen using the parental adenocarcinoma cell KB-3-1; KB-3-1 viability, CellTiter-Glo ATP luminescence, 72 h; Potency, µM (highest dose often 46.1 µM), most hits filed as cytotoxic; 1.4% of 400,000 active; further: potency means the concentration at half of the fitted maximal effect; on the % scale 0 is the no-effect control and ±100 the full control effect; nearly all actives have a fitted effect of over 60% in size
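Parental KB-3-1 adenocarcinoma cells in phenol-red-free DMEM with 10% FBS were pin-treated with compounds at several concentrations, incubated 72 h at 37 °C, and viability read by CellTiter-Glo luminescence; concentration-effect curves were fitted after normalization.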
MCF10A rereplic – A quantitative high throughput screen for small molecules that induce DNA re-replication in MCF 10a normal breast cells; Potency, µM (doses to about 46.1 µM), without a hit: top-dose activity, positive = re-replication, hits mostly activators; MCF 10A DNA re-replication, Hoechst nuclear intensity, 48 h; 2.9% of 350,000 active; AID 624296, 2012; further: potency means the concentration at half of the fitted maximal effect; % of control where 0% means no effect; nearly all actives have a fitted effect of over 50% in size
IL-1B inflam inh – qHTS for Inhibitors of Inflammasome Signaling: IL-1-beta AlphaLISA Primary Screen | 4.7% of 360,000 active | activity change, % at 57.5 µM | AID 743279, 2014 | THP-1 LPS/ATP IL-1B secretion, AlphaLISA, 16 h; hits give low values; in the data active means activity change below about -50%; inconclusive means mostly about -30% to -49%; further: on the % scale 0 is the no-effect control and ±100 the full control effect
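THP-1 cells pretreated 1 hr with compounds (up to 57.5 uM final), then stimulated with LPS (250 ng/mL final) plus ATP (1.25 mM final); secreted IL-1B measured by AlphaLISA after 16 hr, decreased signal indicating inhibition.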
KB-V1 MDR tox – qHTS assay for MDR1-selective chemotherapeutics: Primary screen using the drug-selected MDR subline cells KB-V1. KB-V1 MDR cells viability, CellTiter-Glo, 72 h. Potency, µM (series often up to 46.1 µM), hits mostly cytotoxic. 3.4% of 400,000 active. AID 1347076, 2019; further: potency means the concentration at half of the fitted maximal effect; on the % scale 0 is the no-effect control and ±100 the full control effect; nearly all actives have a fitted effect of over 60% in size
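Cells of the MDR subline KB-V1 are plated, dosed with compound at multiple concentrations, and incubated 72 h at 37 degrees C; CellTiter-Glo is then added and luminescence read after 10 min.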
Numbers without * were called inactive; i = inactive; ? = inconclusive; · = no result shown. Hits are enriched below; roughly 9.9% of the tested compounds scored in any of these assays. Unless noted, the call rests on the fitted dose curve; in most records, active means well fitted curve in the direction sought with a large enough effect; inconclusive means small, poorly fitted or top-dose-only effect, or another doubt; inactive means no such curve, though single readings can be large; an effect the other way counts as inactive or inconclusive.

SMILES	SW480 rereplic	KB-3-1 cytotox	MCF10A rereplic	IL-1B inflam inh	KB-V1 MDR tox
C/C(=N\NC(=O)Cc1ccccc1)c1cccs1	15%	i	18µM*	-5	i
COc1ccc(C(=O)N2CCC(n3nccc3NC(=O)C3CC3)CC2)cc1F	-11%	i	-4%	18	i
CCC1CCC(N2CCN(c3ccc([N+](=O)[O-])cc3)CC2)CC1 (centres undefined)	5%	i	-3%	-60*	i
Cc1ccc2c(c1)COc1c3ccc(C(=O)N4CCCCC4)cc3nn1-2	-11%	i	4%	-17	?
Cc1ccc(S(=O)(=O)N[C@@H](Cc2ccccc2)C(=O)CCl)cc1	?	?	2.3µM*	-107*	?
CCOC(=O)C1CCCN(Cc2ccc(OC)c(OCc3ccccc3)c2)C1 (centres undefined)	-16%	i	?	-3	i
COc1cc(C2c3cc4c(cc3OC(N3CCOCC3)C2C)OCO4)cc(OC)c1OC(C)=O (centres undefined)	?	?	?	21	?
S=c1[nH]nc(-c2ccco2)n1/N=C/C(Cl)=C/c1ccccc1	?	i	7.3µM*	?	i
Cc1cc(C(=O)CSc2nncs2)c(C)n1-c1c(C)n(C)n(-c2ccccc2)c1=O	-1%	i	4%	21	i
Cn1nc(C2CC2)cc1NC(=O)C1(C)CCN1C(=O)Cc1ccc(-c2ccccc2)cc1 (centres undefined)	·	?	·	-23	i
COc1ccc([C@H]2CC(=O)C=C(c3cc(F)ccc3OC)C2)cc1	?	?	21µM*	-3	?
CC1=Nc2cc(C(=O)NCC3CCCO3)ccc2Sc2ccc(Br)cc21 (centres undefined)	?	12µM*	18µM*	59	6.5µM*
COc1ccc(/C=N/NC(=O)CCSc2nc3ccccc3s2)cc1	10µM*	?	?	?	i
CCOc1cc(CN2CCN(c3ccc(C(C)=O)cc3)CC2)ccc1OC	-1%	i	5%	-18	23µM*
CCOc1ccc(/C=C/c2nc(C#N)c(NCCCN(C)C)o2)cc1	18µM*	i	6.5µM*	-76*	i
CC(C)=CCC12Oc3cc(O)ccc3C1(O)Oc1cc(O)c([C@H]3C=C(C)CC(c4ccc(O)cc4O)[C@H]3C(=O)c3ccc(O)cc3O)c(O)c1C2=O (some centres undefined)	-18%	i	?	22	?
O=c1cc(N/N=C/c2ccccc2)[nH]c(=O)[nH]1	?	?	?	-99*	i
O=C(Nc1ccccc1C(=O)NCc1ccccc1)c1ccccc1Br	-3%	i	9%	-4	?
O=C1C(Sc2ccccc2)=C[C@@]2(O)CC[C@@H](O)[C@]1(Sc1ccccc1)[C@H]2O	·	i	·	-80*	i
COc1ccc(O)c(CN2CCN(C/C=C/c3ccccc3)CC2)c1	-7%	i	43%	-15	15µM*
COCCN(C(=O)c1snc(C(N)=O)c1N)C(C(=O)NC1CCCCC1)c1ccc(F)cc1 (centres undefined)	?	i	16µM*	0	i
CC(C)CNS(=O)(=O)c1ccc(CCC(=O)NC2CCCC2)cc1	-61%	i	1µM*	0	i
Cc1c(Cl)cccc1NS(=O)(=O)c1cc2c(cc1F)NC(=O)CC2	·	i	·	·	i
O=C(Nc1ccc(Cl)cc1)N1CCCC(Cn2cccc2)C1 (centres undefined)	-22%	i	0%	?	i
CN(Cc1nc(Cc2ccccc2F)no1)CC1(N2CCOCC2)CCCCC1	-15%	i	-1%	-15	i
SMILES	SW480 rereplic	KB-3-1 cytotox	MCF10A rereplic	IL-1B inflam inh	KB-V1 MDR tox
O=C(NCc1nnnn1-c1ccc(F)cc1)c1ccc([N+](=O)[O-])o1	?	18µM*	?	-97*	?
Cc1cc(C(=O)N/N=C/c2ccc(-c3cccc(Cl)c3Cl)o2)n[nH]1	9%	i	?	22	i
COc1ccc(OC)c(C2Nc3c(Cl)ccc(C(=O)O)c3C3C=CCC32)c1 (centres undefined)	?	i	23%	-57*	i
CCOC(=O)c1c(NC(C)=O)sc2c(OCC(O)CNC(C)(C)C)c(Br)ccc12 (centres undefined)	?	i	?	-72*	?
CC(=O)Nc1ccc(Cl)c(C(N)=O)c1	-7%	i	-8%	0	i
Cc1cc(C)c(S(=O)(=O)NC2CCN(Cc3ccccc3)CC2)c(C)c1	18%	i	?	-1	?
COC1OC(CO)C(OC2OC(C(=O)O)C(OC3OC(COS(=O)(=O)O)C(OC4OC(C(=O)O)C(OC5OC(CO)C(OC6OC(C(=O)O)C(OC7OC(COS(=O)(=O)O)C(OC8OC(C(=O)O)=C[C@H](O)C8OS(=O)(=O)O)C(O)C7NC(C)=O)[C@@H](O)C6O)C(O)C5NC(C)=O)[C@@H](O)C4O)C(O)C3NC(C)=O)[C@@H](O)C2O)C(O)C1NC(C)=O (some centres undefined)	0%	·	-5%	·	·
COc1cc(/C=C2/C(=O)NN(c3cccc(C)c3)C2=O)ccc1OC(=O)c1ccco1	-45%	i	?	-69*	i
CC1CCC(N2CCN(c3ccc([N+](=O)[O-])cc3)CC2)CC1 (centres undefined)	1%	i	12%	-2	i
COc1ccccc1NC(=O)COc1cc(Br)c(CNCCCN2CCOCC2)cc1OC	25%	i	?	-53*	i
COCc1ccc(CN2CCCCC2C(=O)Nc2ccc(Oc3ccccc3)nc2)o1 (centres undefined)	20%	·	0%	1	·
CCOC(=O)C1CCCN(C(=O)CN2C(=O)c3ccccc3C2=O)C1 (centres undefined)	-2%	i	0%	8	i
COc1ccccc1-c1cc(C(F)(F)F)nc(S(=O)(=O)CCCC(=O)NCc2ccc(F)cc2)n1	?	?	4.1µM*	-100*	i
Cc1cc(/C=N/n2c(COc3ccccc3C)nc3ccccc3c2=O)c(O)c([N+](=O)[O-])c1	13µM*	i	10%	326	i
Cc1nn(-c2ccccc2)c(C)c1/C=N/NC(=O)CSc1nc2ccccc2c(=O)n1-c1ccc(Br)cc1	27%	?	13µM*	20	23µM*
CC(C)c1ccc(NC(=O)Nc2nc(C(N)CCc3ccccc3)cs2)cc1 (centres undefined)	·	?	·	-106*	?
O=C(c1[nH]c(C(F)(F)F)nc1-c1ccccc1)N1CCN(c2cccc(C(F)(F)F)n2)CC1	·	5.2µM*	·	98	?
CC1(C)S[C@@H]2[C@H](NC(=O)COc3ccccc3)C(=O)N2[C@@H]1C(=O)OCc1cccc2cccnc12	·	i	·	·	i
CC1(Oc2ccccc2-c2ccno2)CCN(Cc2csc3ccccc23)C1 (centres undefined)	·	?	·	0	?
CCOc1cc([N+](=O)[O-])cc(/C=N/NC(=O)c2c(-c3ccccc3)noc2C)c1O	8.2µM*	?	15%	132	?
CC(C)OC(=O)Nc1ccc2nc(-c3cscn3)[nH]c2c1	5.3µM*	·	9.4µM*	·	·
Oc1ccccc1CNc1ccc(OC(F)(F)F)cc1	-2%	i	-3%	-89*	i

Source: PubChem BioAssay (National Center for Advancing Translational Sciences (NCATS))
